AMA1-RON2 inh: qHTS for Inhibitors of AMA1-RON; Towards Development of Antimalarial Drug Lead: Primary Screen | Plasmodium falciparum AMA1 (3D7) - RON2 peptide interaction | AlphaScreen AMA1-biotinylated RON2 peptide binding | Potency, µM (series often up to 58.2 µM), for the others: at the top dose activity change, negative = inhibition, hits mostly inhibitors | 360,000 tested, 0.2% active;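 further: 0% = vehicle wells and -100% = peptide control; nearly all actives have a fitted effect of over 45% in size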
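AMA1 (3D7) with his tag at 25 nM final met compounds first, then biotinylated RON2 peptide at 25 nM; detection used donor plus acceptor beads, 10 µg/mL apiece, read by AlphaScreen after 30 min at room temperature.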
Pf growth 48h: Primary qHTS for delayed death inhibitors of the malarial parasite plastid, 48 hour incubation | P. falciparum luciferase growth in erythrocytes, 48 h | Potency, µM (highest dose often 28.7 µM), without a hit: top-dose activity change, negative = inhibition, most hits filed as inhibitors | 310,000 tested, 5.9% active | AID 504832, 2011
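Read-out is firefly luciferase luminescence from an integrated reporter in P. falciparum, so falling signal marks reduced parasite growth. Infected erythrocytes were at 2% hematocrit and 0.1% parasitemia (final) in Albumax-supplemented RPMI 1640.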
HCV inhibitor: qHTS Assay for Inhibitors of Hepatitis C Virus (HCV). Huh7.5.1 HCVcc-Cre infection, luciferase reporter, 44 h. 340,000 tested, 3.4% active. Potency, µM (series often up to 41.8 µM), for the others: at the top dose activity change, negative = inhibition, hits mostly inhibitors
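A cell-based infection assay in which seeded cells (1,000 per well) receive test compound after 4 h, are inoculated with HCVcc-Cre at approximately 0.5 moi, and are incubated 44 h before luminescence detection.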
Pf growth 96h: Primary qHTS for delayed death inhibitors of the malarial parasite plastid, 96 hour incubation; P. falciparum luciferase reporter growth, 96 h; Potency, µM (doses to about 28.7 µM), for the others: at the top dose activity change, negative = inhibition, most hits filed as inhibitors; 320,000 tested, 6.9% active
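Luminescence readout: decreased luciferase signal marks inhibited growth of reporter-expressing P. falciparum in infected red cells (2% hematocrit, 0.05% parasitemia final), exposed to compound two generations (96 h, 37 C, 5% CO2).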
Starred values were filed as active, the others as inactive; u = inconclusive; x = no result given; ! = repeats disagree; [ ] = another dose, or the depositor's remark. Shown are actives, neighbours in structure and some others; about 11% of the full set was active somewhere. The call rests on the fitted dose curve; in most records, active means well fitted curve in the direction sought with a large enough effect; inconclusive means small, poorly fitted or top-dose-only effect, or another doubt; inactive means no such curve, though single readings can be large; an effect the other way counts as inactive or inconclusive. Unless noted, on the % scale 0 is the no-effect control and ±100 the full control effect; potency means the concentration at half of the fitted maximal effect.

SMILES	AMA1-RON2 inh	Pf growth 48h	HCV inhibitor	Pf growth 96h
O=P(c1ccccc1)(c1ccccc1)C(O)c1cccs1 (stereo not given)	2.8%	x	x	x
N=c1c(C(=O)NCC2CCCO2)cc2c(=O)n3ccccc3nc2n1C1CCCCC1 (stereo not given)	-0.2%	-6.8%	0.5%	2.62µM*
COCCn1c(C)cc(C(=O)CSc2nc3ccccc3o2)c1C	-2.3%	111.4%	u	147.3%
Nc1cc(=O)[nH]c(SCC(=O)N2CCC(Cc3ccccc3)CC2)n1	24.7%	u	14.1µM*	-28.0%
CC(C)(C)C(=O)Cn1ncc(Br)c(Br)c1=O	3.5%	-30.6%	10µM*	7.4%
O=C(c1cccs1)N1CCN(C(=O)C2CCCO2)CC1 (stereo not given)	-2.4%	13.5%	7.2%	4.65µM*
CCN(CC)CCN(Cc1cc2cccc(C)c2[nH]c1=O)C(=S)Nc1ccccc1	u	11.7µM*	u	7.5%
CCOC(=O)C1C(=O)CC(C)(O)C(C(=O)OCC)C1c1cccc(OC(F)(F)C(F)F)c1 (stereo not given)	-1.2%	10.4µM*	0.4%	u
Cc1ncc(CO)c(/C=N/NC(=O)c2cc3c(s2)CCCC3)c1O	-22.1%	u	7.94µM*	u
c1ccc([C@H]2CN3C(=N2)Sc2ccccc23)cc1	-1.3%	71.7%	u	123.8%
COc1cc(C(=O)OCCCN2CCCN(CCCOC(=O)c3cc(OC)c(OC)c(OC)c3)CC2)cc(OC)c1OC	3.0%	9.53µM*	8.91µM*	-15.1%
COc1ccc(C(=O)N/N=C/c2c(CO)cnc(C)c2O)cc1	60.8%	u	-5.9%	u
CC(NC(=O)c1ccco1)C(=O)OCC(=O)N1CCCCCC1 (stereo not given)	-4.4%	-3.1%	4.0%	-15.5%
Cc1cccc(C)c1-n1nnnc1C1c2ccccc2C(=O)N1CCc1ccc(O)cc1 (stereo not given)	1.3%	x	x	x
C=C(C)CN1CCN(S(=O)(=O)c2ccc(C)c(N(C)S(=O)(=O)c3ccc(C)cc3)c2C)CC1	-24.0%	10.4µM*	u	-17.6%
CC(C)Cn1cc(C(=O)NCCCOC(C)C)c2c3ccccc3n(C)c2c1=O	-0.7%	x	-10.2%	u
O=C(Nc1ccc2nc(N3CCOCC3)sc2c1)c1cc2ccccc2o1	14.4%	x	x	x
Fc1ccc(NCc2ccccc2F)cc1Cl	23.2%	37.2%	9.3%	67.7%
O=c1[nH]c2ccccc2n1C1CCN(CCCC(c2ccc(F)cc2)c2ccc(F)cc2)CC1	u	u	2µM*!	2.62µM*
C[C@H](CO)N1C[C@H](C)[C@@H](CN(C)S(=O)(=O)c2ccc(F)cc2)Oc2ccc(NS(=O)(=O)c3ccc(F)cc3)cc2C1=O	-8.7%	x	-5.4%	x
COc1ccc(NC(=S)NCCc2c(C)[nH]c3ccc(OC)cc23)cc1	-18.3%	u	-22.5%	-0.5%
CCOC(=O)c1nnn(-c2nonc2N)c1-c1ccc(OCC)cc1	9.3%	13.1µM*	-4.5%	u
CCC(C)(C)n1nnnc1C(C(C)C)N(CCN1CCOCC1)Cc1cc2cccc(C)c2[nH]c1=O (stereo not given)	25.7%	x	-1.2%	13.1µM*
c1ccc(OCc2nc3c4c(ncn3n2)-c2ccccc2CC42CCCC2)cc1	13.4%	13.1µM*	u	-3.5%
CC[C@@H]1CC2=C(C(=O)OC(C)(C)O2)[C@@H](c2ccc(Cl)cc2)O1	0.7%	x	x	x
SMILES	AMA1-RON2 inh	Pf growth 48h	HCV inhibitor	Pf growth 96h
CCC(C(=O)OC)n1cnc2scc(-c3ccc(C)c(C)c3)c2c1=O (stereo not given)	-24.4%	13.1µM*	u	0.0%
COC(=O)CCSc1nc(N2CCOCC2)c2c(c1C#N)CC(C)(C)OC2	14.9%	u	-0.3%	u
COc1cc(C)c2c(c1OC)C(=O)CC2	1.3%	x	3.2%	x
Cc1ccc(S(=O)(=O)N/N=C/c2ccc(C(=O)O)cc2)cc1	-3.4%	30.5%	19.3%	11.7µM*
O=C(NCCCN1CCOCC1)c1cc(-c2cccs2)on1	0.0%	39.1%	-11.2%	x
CN(CC(=O)Nc1ccc(F)cc1)C(=O)c1cccc(S(=O)(=O)N2CCN(c3ccccc3)CC2)c1	-12.4%	-17.1%	-41.7%	u
CC(C)CNC(=O)c1ccccc1Oc1ccccc1	2.1%	x	-1.5%	14.7µM*
CC(=O)N1c2ccccc2Sc2ccccc21	-4.0%	0.0%	8.6%	u
O=C1N(c2ccccc2C(F)(F)F)O[C@@]1(c1ccccc1)C1CCCCC1	33.9%	1.47µM*	-8.0%	u
O=C(CSc1ccc(Cl)cc1Cl)N1CCC(c2nc3ccccc3s2)CC1	0.2%	-10.0%	u	-2.5%
O=C(CN1CCN(Cc2ccccc2)CC1)N1CCCc2c1c(=O)oc1ccc(O)cc21	-5.3%	2.94µM*	u	-17.0%
CC1Cc2ccccc2N1Cc1cc(=O)n2ccsc2n1 (stereo not given)	-5.7%	u	u	13.1µM*
Cc1ccc(Nc2c([N+](=O)[O-])c(=O)n(C)c3ccccc23)cc1C	-3.8%	u	u	u
S=C(NCCN1CCOCC1)Nc1ccc(Cl)cc1	-5.8%	-15.9%	6.6%	55.6%
COc1ccc(-c2nsc3c(N4CCN(S(=O)(=O)c5ccccc5F)CC4)ncnc23)cc1	30.7%	82.8%	-0.7%	65.8%
COc1ccc(C(C)=O)cc1CSc1nnc(Nc2ccccc2)s1	-4.7%	u	u	6.57µM*
Cc1ccc(C(=O)CC(=O)c2ccccc2)cc1	100.6%	44.5%	3.7%	3.7µM*
Cc1ccc(C(C)C)cc2c(C)ccc1-2	-20.4%	-15.8%	35.5µM*	u
CN(Cc1cccs1)C(=O)C1CCN(S(=O)(=O)c2ccccc2)CC1	5.2%	u	5.7%	u
O=C1C=C(Nc2ccc(F)cc2)c2ccccc2C1=O	4.3%[11.6 µM]	1.85µM*	u	1.04µM*
O=C(Cc1c(C(=O)O)[nH]c2ccccc12)Nc1ccc2c(c1)OCO2	-11.4%	u	13.4%	13.1µM*
COc1cc([N+](=O)[O-])ccc1NC(=O)NCC1CCN(Cc2ccc(Cl)cc2)CC1	-3.2%	u	12.6µM*	u
Cc1ccc(OCC(=O)c2cc(C)n(-c3cc(C)on3)c2C)c([N+](=O)[O-])n1	3.6%	u	u	u
O=C(CCc1ccccn1)NC1CCCc2c1cnn2-c1ccc(F)cc1F (stereo not given)	-3.3%	-14.8%	u	31.9%
COC(=O)c1sc2nc(N3CCCCC3)c3c(c2c1N)CCCC3	32.7%	x	12.6µM*	u
COc1ccc(C(=O)Nc2ccc(C)cc2C(=O)c2ccccc2)c(OC)c1	-17.7%	-2.4%	-0.7%	u
Cc1nnc(SCc2cccc3ccccc23)s1	20.7%	62.3%	-68.8%	105.2%
